# Screening results (PubChem BioAssay)
# PAFAH2 FP inh: PAFAH2 enzyme inhibitors, primary screen, biochemical, fluorescence polarization, human; Platelet-activating factor acetylhydrolase 2, cytoplasmic (Homo sapiens), Q99487; recombinant PAFAH2, FP-rhodamine activity probe; inhibition, % at 3.39 µM; 340,000 tested, 0.99% active;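 active means inhibition above the mean over all tested compounds plus 3 SD, cut at about 30% in these data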;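 further: inhibitors block probe labeling of enzyme so polarization drops; 0% = enzyme with DMSO and 100% = wells lacking PAFAH2 protein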
# PKA-R1A activ: activators of PKA-R1A holoenzyme, primary screen, biochemical, fluorescence polarization, Cy5-IP20, bovine R1A, mouse PKAc; cAMP-dependent protein kinase type I-alpha regulatory subunit (Bos taurus) + …; PKA-R1A dissociation; scaled: DMSO 0%, 113 µM cGMP 100%; activation, % at 11.4 µM; 340,000 tested, 0.083% active; AID 504707, 2011;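 active means percent activation above the mean of all tested compounds plus 3 SD, cut at about 19% in these data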;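 further: higher means more PKAc released from R1A so a rise in polarization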
# PAFAH1B2 FP inh: PAFAH1B2 enzyme inhibitors, primary screen, biochemical, fluorescence polarization, human; inhibition, % at 3.39 µM; Platelet-activating factor acetylhydrolase IB subunit alpha2 (Homo sapiens), P68402; recombinant PAFAH1B2, FP-rhodamine activity probe; AID 492953, 2010; 340,000 tested, 1.2% active;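 active means inhibition above the mean of all tested compounds plus 3 SD, cut at about 24% in these data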;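 further: 0% = enzyme with DMSO and 100% = wells lacking PAFAH1B2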
# PKA-R2B act: activators of PKA-R2B holoenzyme, primary screen, biochemical, fluorescence polarization, Cy5-IP20, human | cAMP-dependent protein kinase catalytic subunit beta (Homo sapiens) + cAMP-dependent … | PKA-R2B holoenzyme dissociation; R2B truncated from residue 108, S112A mutant; 0% DMSO only, 100% 113 µM cGMP | activation, % at 11.4 µM | 340,000 tested, 0.079% active;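 active means activation above a cutoff set at the mean over all compounds plus 3 SD, cut at about 18% in these data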;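 further: higher means more holoenzyme dissociation and a rise in polarization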
# PAFAH1B3 inh: PAFAH1B3 enzyme inhibitors, primary screen, biochemical, fluorescence polarization, human. Platelet-activating factor acetylhydrolase IB subunit alpha1 (Homo sapiens), Q15102. recombinant PAFAH1B3, FP-rhodamine probe. inhibition, % at 3.39 µM. 340,000 tested, 0.28% active. AID 492972, 2010;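 active means inhibition above the screen-wide average of all tested compounds plus 3 SD, cut at about 25% in these data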;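 further: 0% = enzyme with DMSO only and 100% = wells lacking PAFAH1B3 protein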
# pPAFAH FP inh: pPAFAH enzyme inhibitors, primary screen, biochemical, fluorescence polarization, human. Platelet-activating factor acetylhydrolase (Homo sapiens), Q13093. recombinant pPAFAH, FP-rhodamine probe fluorescence polarization. inhibition, % at 3.39 µM. 330,000 tested, 1.5% active;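 active means inhibition above the mean inhibition across the screen plus 3 SD, cut at about 25% in these data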;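 further: inhibitors block binding of the rhodamine activity-based probe so polarization drops; 0% = enzyme with DMSO and 100% = wells lacking pPAFAH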
# Target sequence (Q13093 whole entry, looked up): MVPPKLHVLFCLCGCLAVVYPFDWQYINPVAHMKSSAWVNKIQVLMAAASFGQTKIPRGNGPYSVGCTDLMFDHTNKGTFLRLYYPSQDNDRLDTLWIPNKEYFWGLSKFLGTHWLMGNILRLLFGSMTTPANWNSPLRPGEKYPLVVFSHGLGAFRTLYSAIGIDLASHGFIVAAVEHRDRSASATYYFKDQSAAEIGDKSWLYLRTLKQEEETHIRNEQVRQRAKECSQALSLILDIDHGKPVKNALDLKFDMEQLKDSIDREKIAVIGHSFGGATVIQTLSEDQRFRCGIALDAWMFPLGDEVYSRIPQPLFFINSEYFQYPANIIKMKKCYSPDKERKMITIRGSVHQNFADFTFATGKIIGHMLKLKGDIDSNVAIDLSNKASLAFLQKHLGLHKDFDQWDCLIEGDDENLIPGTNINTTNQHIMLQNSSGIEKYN
# * hit, by the source's call; . = no result given. Hits are enriched below; roughly 2.6% of the tested compounds scored in any of these assays.
SMILES,PAFAH2 FP inh,PKA-R1A activ,PAFAH1B2 FP inh,PKA-R2B act,PAFAH1B3 inh,pPAFAH FP inh
COC(=O)c1sc(-c2ccc(C(C)(C)C)cc2)cc1NC(=O)CSCC(=O)O,5,2,2,3,4,32*
O=C(COC(=O)c1cccc2c1C(=O)c1ccccc1C2=O)NC1CCCCC1,20,10,3,-8,-2,21
COc1ccc(NC(=O)C[C@H]2C(=O)N(c3ccc(Br)cc3)C[C@@H]2CSC)cc1,.,-5,.,-3,.,.
C=CCOn1c(=O)c(-c2ccc(OC)cc2)[n+]([O-])c2ccccc21,12,0,4,-2,8,33*
CC(NCCS(=O)(=O)c1ccc(Cl)cc1)c1cccc(Cl)c1 (stereo not drawn),7,-11,24*,-14,13,6
CC1CCN(S(=O)(=O)c2ccc(NC(=O)CN3CCCCCC3)cc2)CC1,-3,-9,30*,-12,2,8
COc1ccc(CN(C)C(=O)c2cc(S(=O)(=O)Nc3ccccc3F)ccc2C)c(OC)c1,-1,16,-7,2,8,3
CN1CCN(S(=O)(=O)c2ccc(Sc3nnnn3-c3ccccc3)c([N+](=O)[O-])c2)CC1,10,0,38*,-7,9,-1
N/C(=N\OC(=O)c1ccc(F)cc1)c1ccccc1,5,4,4,3,6,2
COc1ccc(OC)c(NC(=O)CSc2nnc(CNC(=O)COc3ccc(Cl)cc3)o2)c1,-1,-10,28*,5,-2,1
O=C1c2cc(O)cc(O)c2C(=O)c2c1cc(O)c([C@@H](CO)CCO)c2O,18,0,19,-12,17,31*
N#C/C(=C\c1ccc(F)cc1)C(=O)Nc1ccccn1,-6,4,0,-5,1,2
Cc1ccc(/C=C2\Oc3c(ccc(O)c3CN3CCN(C)CC3)C2=O)cc1,26,-8,1,-15,5,6
CS(=O)(=O)Nc1ccc(C(=O)Nc2ccccc2Sc2ccccc2)cc1,-3,-6,5,-16,-1,30*
CCN(CC(=O)Nc1cc(Cl)ccc1C)C(=O)c1nc2nc(C)cc(C)n2n1,-5,-11,5,-5,0,-6
COc1ccc(N=CC2=C(Nc3ccc(OC)cc3)c3c(C)nn(-c4ccccn4)c3CC2)cc1,.,.,.,.,.,54*
O=C(COC(=O)C12CC3CC(CC(Cl)(C3)C1)C2)N1CCCCC1,2,8,29*,12,13,-8
O=C1OC[C@@H]2CCCN2C(=O)[C@H](CC(=O)N(CCO)Cc2ccccc2)C/C=C\C[C@H]1Cc1ccc(F)cc1,3,5,33*,-1,5,2
CCN(CC)C(=O)c1c[nH]c2ccc(S(=O)(=O)Nc3cc(C)cc(C)c3)cc2c1=O,0,-2,7,-4,5,29*
COc1ccc(/C=C/c2nc3sc4c(c3c(=O)o2)CCC4)cc1,29,0,6,3,2,1
Cc1ccc(C)c(OCCC(=O)OCC(=O)NCc2ccc(F)cc2)c1,7,0,4,-12,6,30*
O=C(Nc1ccccc1Sc1ccccc1)c1ccccc1F,1,-1,-3,-2,9,31*
O=[N+]([O-])c1ccc(NN=Cc2ccccc2)nc1,9,2,3,7,12,.
COC(=O)c1ccccc1-c1ccc(/C=N/NC(=O)c2cc3ccccc3o2)o1,0,-2,-2,-15,6,-11
O=S(=O)(c1ccccc1)N1CCN(c2cccc(Cl)c2)CC1,7,-2,3,-5,7,9
SMILES,PAFAH2 FP inh,PKA-R1A activ,PAFAH1B2 FP inh,PKA-R2B act,PAFAH1B3 inh,pPAFAH FP inh
C[C@@H]1CN([C@H](C)CO)C(=O)c2cc(Br)cnc2O[C@H]1CN(C)Cc1ccccc1,.,7,.,8,.,.
COc1cc(C(=O)NCC(c2cccs2)N2CCOCC2)ccc1OCc1ccc(Cl)cc1 (stereo not drawn),.,-4,.,0,.,.
Cc1cc(=O)[nH]c(SCc2ccc(Cl)cc2Cl)n1,22,-9,29*,-4,-3,9
COc1cc(/C=C/C(=O)OCC(=O)Nc2cccc(F)c2)ccc1O,93*,-3,2,-11,11,28*
CCN(CC)C(=O)CSc1nnc(CNc2ccc(F)cc2)n1-c1ccccc1,3,-5,6,4,2,-2
CCCCCCCCCCCCCC(=O)O,12,6,35*,-1,14,2
CCC(Sc1nc2ncccc2[nH]1)C(=O)N1CCOCC1 (stereo not drawn),2,-2,4,2,4,10
COc1cc(C2C(C#N)=C(N)Oc3c2ccc2ccccc32)ccc1OCC(=O)Nc1cccc(C)c1 (stereo not drawn),-39,-8,-18,-6,-18,33*
CCN(c1ccccc1)S(=O)(=O)c1ccc(C(=O)NNC(=O)c2ccccc2F)cc1,6,-2,6,4,8,-1
C[C@H](CO)N1C[C@H](C)[C@H](CN(C)Cc2ccc(-c3ccccc3)cc2)Oc2ccc(NS(=O)(=O)c3ccccc3)cc2CC1=O,0,-6,5,-4,-1,34*
O=C(NCCCn1ccnc1)C(F)(F)C(F)(F)C(=O)NCCCn1ccnc1,8,0,8,1,10,-2
O=C(N/N=C/c1ccoc1)c1cc(Br)ccc1O,12,7,5,14,15,33*
COc1ccc2[nH]c3c(c2c1)CCN1C(=O)C(CC(=O)NC/C=C(\C)CCC=C(C)C)C[C@H](C(=O)N(C(C)C)C(C)C)[C@@]31C (stereo partly drawn),7,0,5,-8,7,26*
Cc1cc(=O)[nH]c2ccc(S(=O)(=O)Nc3ccccc3)cc12,6,-2,5,7,7,26*
CS(=O)(=O)Cc1cccc(C(=O)NC2CCSc3ccccc32)c1 (stereo not drawn),-13,-5,4,-9,-3,4
COCCOc1cc(NC(=O)c2ccccc2)c(Cl)cc1Cl,8,-15,6,6,7,2
